# Laboratory results from PubChem BioAssay AID1159580 (chemical genetic matrix, 2015).
# Among all 5,500 compounds or so, about 2,000 (36%) were called active. Another 18% or so got no clear call; they are omitted. Some of the results follow. Values without a mark were called inactive. No stated cut-off is given here; in the data, active means normalized growth mostly below about 0.91 (no sharp cut-off); inconclusive means no clear call, values can overlap the other calls; inactive means mostly above about 0.92.
# Assay: chemical genetic growth profiling, strain panel (AID 1159580);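 further: tested at 20 µM; growth read once vehicle control cultures reached saturation at 30 °C; 1 = growth at the plate median or of vehicle wells; lower values mean less growth of the strain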
# Settings: S. cerevisiae deletion strains, growth OD
# [1] = locus YDR150W, strain NUM1, hits give low values
# [2] = locus YGR078C, strain PAC10, hits give low values
# [3] = locus YJR075W, strain HOC1, hits give low values
# [4] = locus YMR263W, strain SAP30, hits give low values
# [5] = locus YPL055C, strain LGE1, hits give low values
# [6] = locus YDL101C, strain DUN1, hits give low values
# [7] = locus YHR030C, strain SLT2, hits give low values
smiles,measurement,setting,value
CCCCCCCCCCCCCCSCC(=O)O,normalized growth,"locus YAL040C, strain CLN3, hits give low values",0.97
same,normalized growth,"locus YCL061C, strain MRC1 (second series), hits give low values",1.01
same,normalized growth,[1],0.997
same,normalized growth,"locus YDR363W, strain ESC2, hits give low values",0.993
same,normalized growth,"locus YER002W, strain NOP16, hits give low values",0.937
same,normalized growth,[2],0.998
same,normalized growth,"locus YGR229C, strain SMI1, hits give low values",0.959
same,normalized growth,[3],0.99
same,normalized growth,[4],1
same,normalized growth,"locus YMR307W, strain GAS1, hits give low values",0.992
same,normalized growth,"locus YNL175C, strain NOP13, hits give low values",0.938
same,normalized growth,"locus YNL197C, strain WHI3, hits give low values",0.957
same,normalized growth,"locus YNL224C, strain SQS1, hits give low values",0.954
same,normalized growth,"locus YOR083W, strain WHI5 (second series), hits give low values",0.825 (active)
same,normalized growth,[5],0.955
CCCC(C)(SCC(=O)O)SCC(=O)O,normalized growth,"locus YAL013W, strain DEP1, hits give low values",1
same,normalized growth,"locus YBR229C, strain ROT2, hits give low values",1
same,normalized growth,[6],1.09
same,normalized growth,[1],1.03
same,normalized growth,"locus YEL061C, strain CIN8, hits give low values",0.951
same,normalized growth,[2],1.02
same,normalized growth,[7],1.03
same,normalized growth,"locus YHR087W, strain rtc3, hits give low values",0.98
same,normalized growth,"locus YJL187C, strain SWE1, hits give low values",1
same,normalized growth,"locus YJR043C, strain POL32, hits give low values",1.01
same,normalized growth,[3],1.04
same,normalized growth,"locus YKL190W, strain CNB1, hits give low values",0.992
same,normalized growth,"locus YLR039C, strain RIC1, hits give low values",0.981
same,normalized growth,"locus YLR058C, strain SHM2 (second series), hits give low values",0.984
same,normalized growth,"locus YLR085C, strain ARP6, hits give low values",1.02
same,normalized growth,"locus YLR262C, strain YPT6, hits give low values",1.02
same,normalized growth,"locus YML094W, strain GIM5, hits give low values",0.993
same,normalized growth,"locus YMR219W, strain ESC1, hits give low values",0.999
same,normalized growth,[4],1.01
same,normalized growth,"locus YNL128W, strain TEP1, hits give low values",0.985
same,normalized growth,"locus YNL153C, strain GIM3, hits give low values",1.04
same,normalized growth,"locus YNL298W, strain CLA4 (second series), hits give low values",1.02
same,normalized growth,"locus YNL322C, strain KRE1, hits give low values",0.993
same,normalized growth,"locus YNR030W, strain Alg12, hits give low values",1.01
same,normalized growth,"locus YOL006C, strain TOP1, hits give low values",1
same,normalized growth,[5],1
same,normalized growth,"locus YPL241C, strain CIN2, hits give low values",1.05
same,normalized growth,"locus YPR135W, strain CTF4, hits give low values",1.08
C=CC(=O)N1CCc2cc([N+](=O)[O-])ccc21,normalized growth,"locus YAR019C, strain CDC15, hits give low values",0.735 (active)
same,normalized growth,"locus YBL105C, strain PKC1, hits give low values",0.778 (active)
same,normalized growth,"locus YBR135W, strain CKS1, hits give low values",0.766 (active)
same,normalized growth,"locus YBR136W, strain MEC1, hits give low values",0.764 (active)
same,normalized growth,"locus YBR160W, strain CDC28, hits give low values",0.791 (active)
same,normalized growth,"locus YDL017W, strain CDC7, hits give low values",0.8 (active)
same,normalized growth,"locus YDL028C, strain MPS1, hits give low values",0.796 (active)
same,normalized growth,[6],0.789 (active)
same,normalized growth,"locus YDL108W, strain KIN28, hits give low values",0.798 (active)
same,normalized growth,"locus YDL132W, strain cdc53, hits give low values",0.725 (active)
same,normalized growth,"locus YDL214C, strain PRR2, hits give low values",0.37 (active)
same,normalized growth,"locus YDR052C, strain DBF4, hits give low values",0.827 (active)
same,normalized growth,"locus YDR054C, strain cdc34, hits give low values",0.689 (active)
same,normalized growth,"locus YDR226W, strain ADK1, hits give low values",0.839 (active)
same,normalized growth,"locus YDR477W, strain SNF1, hits give low values",0.335 (active)
same,normalized growth,"locus YER123W, strain YCK3, hits give low values",0.236 (active)
same,normalized growth,"locus YER133W, strain GLC7, hits give low values",0.275 (active)
same,normalized growth,"locus YFL009W, strain cdc4, hits give low values",0.739 (active)
same,normalized growth,"locus YFL029C, strain CAK1, hits give low values",0.72 (active)
same,normalized growth,"locus YFR003C, strain YPI1, hits give low values",0.807 (active)
same,normalized growth,"locus YFR019W, strain FAB1, hits give low values",0.369 (active)
same,normalized growth,"locus YFR028C, strain CDC14, hits give low values",0.805 (active)
same,normalized growth,"locus YGR040W, strain KSS1, hits give low values",0.287 (active)
same,normalized growth,"locus YGR052W, strain FMP48, hits give low values",0.308 (active)
same,normalized growth,"locus YGR092W, strain DBF2, hits give low values",0.12 (active)
same,normalized growth,[7],0.253 (active)
same,normalized growth,"locus YHR079C, strain IRE1, hits give low values",0.255 (active)
same,normalized growth,"locus YHR082C, strain KSP1, hits give low values",0.263 (active)
same,normalized growth,"locus YHR205W, strain SCH9, hits give low values",0.228 (active)
same,normalized growth,"locus YIL147C, strain SLN1, hits give low values",0.794 (active)
same,normalized growth,"locus YJL095W, strain BCK1, hits give low values",0.276 (active)
same,normalized growth,"locus YJL128C, strain PBS2, hits give low values",0.842
same,normalized growth,"locus YJL157C, strain FAR1, hits give low values",0.315 (active)
same,normalized growth,"locus YJR016C, strain ILV3, hits give low values",0.742 (active)
same,normalized growth,"locus YJR066W, strain TOR1 (second series), hits give low values",0.24 (active)
same,normalized growth,"locus YJR066W, strain TOR1, hits give low values",0.274 (active)
same,normalized growth,"locus YKL048C, strain ELM1, hits give low values",0.556 (active)
same,normalized growth,"locus YKL067W, strain YNK1, hits give low values",0.35 (active)
same,normalized growth,"locus YKL101W, strain HSL1, hits give low values",0.46 (active)
same,normalized growth,"locus YKL193C, strain SDS22, hits give low values",0.729 (active)
same,normalized growth,"locus YKL203C, strain TOR2, hits give low values",0.355 (active)
same,normalized growth,"locus YLR113W, strain HOG1, hits give low values",0.247 (active)
same,normalized growth,"locus YLR133W, strain CKI1, hits give low values",0.409 (active)
same,normalized growth,"locus YLR403W, strain SFP1, hits give low values",0.271 (active)
same,normalized growth,"locus YML070W, strain DAK1, hits give low values",0.311 (active)
same,normalized growth,"locus YMR001C, strain CDC5, hits give low values",0.744 (active)
same,normalized growth,"locus YMR205C, strain PFK2 (second series), hits give low values",0.424 (active)
same,normalized growth,"locus YMR277W, strain FCP1, hits give low values",0.746 (active)
same,normalized growth,"locus YNL006W, strain LST8, hits give low values",0.754 (active)
same,normalized growth,"locus YNL020C, strain ARK1, hits give low values",0.412 (active)
same,normalized growth,"locus YNL161W, strain CBK1, hits give low values",0.737 (active)
same,normalized growth,"locus YNL183C, strain NPR1, hits give low values",0.22 (active)
same,normalized growth,"locus YNL207W, strain RIO2, hits give low values",0.757 (active)
same,normalized growth,"locus YNL222W, strain SSU72, hits give low values",0.734 (active)
same,normalized growth,"locus YNL307C, strain MCK1 (second series), hits give low values",0.323 (active)
same,normalized growth,"locus YOL078W, strain AVO1, hits give low values",0.71 (active)
same,normalized growth,"locus YOL136C, strain PFK27, hits give low values",0.316 (active)
same,normalized growth,"locus YOR061W, strain CKA2, hits give low values",0.498 (active)
same,normalized growth,"locus YOR119C, strain RIO1, hits give low values",0.334 (active)
same,normalized growth,"locus YOR231W, strain MKK1, hits give low values",0.255 (active)
same,normalized growth,"locus YOR329C, strain SCD5, hits give low values",0.759 (active)
same,normalized growth,"locus YPL031C, strain PHO85, hits give low values",0.268 (active)
same,normalized growth,"locus YPL153C, strain RAD53, hits give low values",0.273 (active)
same,normalized growth,"locus YPL204W, strain HRR25, hits give low values",0.282 (active)
same,normalized growth,"locus YPL209C, strain IPL1, hits give low values",0.778 (active)
same,normalized growth,"locus YPL256C, strain CLN2, hits give low values",0.299 (active)
same,normalized growth,"locus YPR025C, strain CCL1, hits give low values",0.764 (active)
same,normalized growth,"locus YPR106W, strain ISR1, hits give low values",0.864 (active)
same,normalized growth,"locus YPR111W, strain DBF20, hits give low values",0.887
same,normalized growth,"strain NNK1, hits give low values",0.824 (active)
same,normalized growth,"strain TSCII, hits give low values",0.643 (active)
